Measurements published in PubChem BioAssay (Tox21).
Results filed as inconclusive are left out. Active and inactive are the calls of the source. Unless noted, calls come from the whole dose curve.

Experiments:
[1] = Nuclear factor erythroid 2-related factor 2/antioxidant responsive element (Nrf2/ARE) small molecule agonists: qHTS cell viability counter screen in human keratinocytes (AID 1919968; active = well fitted curve in the direction sought with a large enough effect in the repeat runs; an effect the other way counts as inactive or inconclusive; note: nearly all actives have a fitted effect of over 55% in size)
Procedure, shortened: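 KeratinoSens cells (HaCaT keratinocytes stably carrying an ARE-luciferase reporter) were seeded at 1,500 cells/well and rested 5 h at 37 C/5% CO2. They were then exposed to compounds in DMSO for 23 h. Viability was read by CellTiter-Fluor fluorescence after 1 h.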

[2] = molecular target: Gonadotropin-releasing hormone receptor (Homo sapiens) (UniProt P30968); test: Human gonadotropin-releasing hormone receptor (GnRHR) small molecule agonists, calcium flux assay in GnRHR-HEK293 cells (AID 1920063); note: nearly all actives have a fitted effect of over 35% in size
Chain of Gonadotropin-releasing hormone receptor (Homo sapiens) (P30968 whole entry, looked up): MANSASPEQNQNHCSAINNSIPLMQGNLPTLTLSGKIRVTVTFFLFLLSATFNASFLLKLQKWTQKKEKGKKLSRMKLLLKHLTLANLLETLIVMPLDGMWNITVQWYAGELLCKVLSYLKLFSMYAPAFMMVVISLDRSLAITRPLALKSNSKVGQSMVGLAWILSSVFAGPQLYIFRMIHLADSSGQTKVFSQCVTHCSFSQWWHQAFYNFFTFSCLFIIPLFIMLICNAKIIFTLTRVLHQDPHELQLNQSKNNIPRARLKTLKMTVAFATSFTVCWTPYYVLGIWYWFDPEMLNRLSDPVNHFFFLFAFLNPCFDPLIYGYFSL
Procedure, shortened: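 HEK293 cells stably expressing human GnRHR were plated 18 h at 37 °C, loaded with calcium dye 1 h at 37 °C, then given compound in agonist mode; fluorescence (Ex/Em 480/540) read kinetically for 3 min at 1 s intervals.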

[3] = molecular target: KiSS-1 receptor (Homo sapiens) (UniProt Q969F8); test: Human kisspeptin (KISS1R) small molecule agonists, calcium flux assay in KISS1R-HEK293 cells (AID 1920064; active = well fitted curve in the direction sought with a large enough effect in the repeat runs; an effect the other way counts as inactive or inconclusive)
Chain of KiSS-1 receptor (Homo sapiens) (Q969F8 whole entry, looked up): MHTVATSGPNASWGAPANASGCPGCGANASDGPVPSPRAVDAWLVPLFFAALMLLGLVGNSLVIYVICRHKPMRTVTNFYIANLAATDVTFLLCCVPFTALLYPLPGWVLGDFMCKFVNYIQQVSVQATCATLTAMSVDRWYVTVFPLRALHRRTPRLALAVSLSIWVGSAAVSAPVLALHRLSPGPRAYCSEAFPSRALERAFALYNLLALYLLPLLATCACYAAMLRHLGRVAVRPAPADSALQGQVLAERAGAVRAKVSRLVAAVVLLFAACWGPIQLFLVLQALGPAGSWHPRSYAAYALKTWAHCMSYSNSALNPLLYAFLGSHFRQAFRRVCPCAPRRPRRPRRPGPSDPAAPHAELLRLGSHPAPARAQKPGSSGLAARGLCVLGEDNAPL
Procedure, shortened: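 HEK293 cells stably expressing human KISS1R were plated 18 h at 37 °C, loaded with calcium dye for 1 h at 37 °C, then given compound by pin tool. Fluorescence (Ex/Em 480/540) was read kinetically for 3 min.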

[4] = G protein-coupled receptor (GPCR) small molecule agonists, calcium flux assay: HEK293 wild type cell line counter screen (AID 1920065)
Procedure, shortened: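 Cells were plated and cultured 18 h at 37 C/5% CO2, then loaded with calcium dye for 1 h at 37 C. Compounds in DMSO were pin-transferred in agonist mode, and fluorescence (Ex/Em 480/540) was read kinetically for 3 min at 1 s intervals.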

[5] = p53 small molecule agonists, cell-based qHTS assay with human liver microsomes (AID 1963577);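 note: p53 response element beta-lactamase reporter cells with liver microsomes plus NADPH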
Procedure, shortened: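 Steps: plate p53RE-bla cells, incubate 5 h at 37 C; add compound in DMSO; add microsomes (0.5 mg/mL final) and NADPH (0.5 mg/mL final); incubate 16 h at 37 C; add LiveBLAzer, 2 h RT; read fluorescence.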

[6] = p53 small molecule agonists, cell-based qHTS assay with human liver microsomes: qHTS cell viability counter screen (AID 1963579); note: nearly all actives have a fitted effect of over 45% in size
Procedure, shortened: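 After the 460/530 nm beta-lactamase read, CellTiter-Glo was added to the same wells and luminescence measured after 30 min at room temperature, giving viability of p53RE-bla cells treated 16 h with compounds plus microsomes and NADPH.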

[7] = p53 small molecule agonists, cell-based qHTS assay with rat liver microsomes: qHTS cell viability counter screen (AID 1963580); note: nearly all actives have a fitted effect of over 45% in size
Procedure, shortened: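 In HCT-116 cells carrying a p53 response element-bla reporter, compounds were metabolically activated in situ by rat liver microsomes with NADPH over 16 h. Cell ATP content then served as the cytotoxicity measure.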

[8] = p53 small molecule agonists, cell-based qHTS assay: qHTS cell viability counter screen (AID 1963581); note: nearly all actives have a fitted effect of over 45% in size
Procedure, shortened: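 p53RE-bla HCT-116 cells were exposed to compounds for 16 h at 37 C; after the beta-lactamase FRET read in the same wells, CellTiter-Glo was added and luminescence (intracellular ATP) read after 30 min at room temperature.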

[9] = molecular target: 5-hydroxytryptamine receptor 2A (Homo sapiens) (UniProt P28223); test: 5-hydroxytryptamine receptor 2A (HTR2A) small molecule antagonists, cell-based qHTS assay (AID 1963586); note: nearly all actives have a fitted effect of over 45% in size
Chain of 5-hydroxytryptamine receptor 2A (Homo sapiens) (P28223 whole entry, looked up): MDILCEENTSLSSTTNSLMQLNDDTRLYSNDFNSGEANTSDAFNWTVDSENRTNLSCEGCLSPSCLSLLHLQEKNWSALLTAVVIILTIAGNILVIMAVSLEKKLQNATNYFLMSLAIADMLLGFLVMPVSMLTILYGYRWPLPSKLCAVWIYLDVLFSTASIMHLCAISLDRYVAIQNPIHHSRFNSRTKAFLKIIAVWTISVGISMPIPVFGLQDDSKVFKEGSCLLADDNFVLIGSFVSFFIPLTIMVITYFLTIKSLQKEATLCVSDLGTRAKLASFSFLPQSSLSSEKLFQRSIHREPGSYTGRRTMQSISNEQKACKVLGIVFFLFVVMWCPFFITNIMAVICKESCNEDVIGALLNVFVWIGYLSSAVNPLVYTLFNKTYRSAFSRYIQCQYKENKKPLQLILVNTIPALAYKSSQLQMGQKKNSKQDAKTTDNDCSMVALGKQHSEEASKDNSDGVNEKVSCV
Procedure, shortened: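 Antagonist-mode intracellular calcium assay: DOI (4 nM) added after 5 min compound pre-incubation at room temperature to dye-loaded HTR2A-CHO cells. Fluorescence followed for 3 min, sampled every second.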

[10] = molecular target: 5-hydroxytryptamine receptor 2A (Homo sapiens) (UniProt P28223); test: 5-hydroxytryptamine receptor 2A (HTR2A) small molecule agonists, cell-based qHTS assay (AID 1963587); note: nearly all actives have a fitted effect of over 30% in size
Procedure, shortened: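 HTR2A-CHO cells, plated 18 h at 37 C/5% CO2, dye-loaded 1 h at 37 C; compounds in DMSO added by pin tool (agonist mode). Intracellular calcium flux read as kinetic fluorescence on FDSS over 2 min at 1 s intervals.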

[11] = molecular target: Muscarinic acetylcholine receptor M1 (Homo sapiens) (UniProt P11229); test: Cholinergic receptor muscarinic 1 (CHRM1) small molecule antagonists, cell-based qHTS assay (AID 1963588); note: nearly all actives have a fitted effect of over 40% in size
Chain of Muscarinic acetylcholine receptor M1 (Homo sapiens) (P11229 whole entry, looked up): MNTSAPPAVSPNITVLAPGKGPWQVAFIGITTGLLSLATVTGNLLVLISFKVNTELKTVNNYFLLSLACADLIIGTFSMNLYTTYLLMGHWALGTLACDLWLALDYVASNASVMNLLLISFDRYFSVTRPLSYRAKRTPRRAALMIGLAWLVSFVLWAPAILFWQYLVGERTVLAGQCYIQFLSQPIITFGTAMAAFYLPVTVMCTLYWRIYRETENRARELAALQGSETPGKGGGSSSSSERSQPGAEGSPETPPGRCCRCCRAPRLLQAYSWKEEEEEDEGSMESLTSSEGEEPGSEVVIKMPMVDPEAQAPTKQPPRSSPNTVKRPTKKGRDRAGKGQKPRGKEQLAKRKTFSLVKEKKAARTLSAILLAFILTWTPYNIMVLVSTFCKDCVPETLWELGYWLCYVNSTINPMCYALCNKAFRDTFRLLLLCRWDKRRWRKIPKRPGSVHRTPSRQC
Procedure, shortened: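 CHRM1-CHO calcium-flux assay, antagonist mode. Cells were seeded 18 h, dye-loaded 1 h at 37 C and given compound for 5 min at RT, then acetylcholine was added at 50nM. FDSS fluorescence was read 3 min; 15 concentrations, three runs.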

[12] = molecular target: Muscarinic acetylcholine receptor M1 (Homo sapiens) (UniProt P11229); test: Cholinergic receptor muscarinic 1 (CHRM1) small molecule agonists, cell-based qHTS assay (AID 1963589); note: nearly all actives have a fitted effect of over 35% in size
Procedure, shortened: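 CHO cells stably expressing human CHRM1, seeded 18 h at 37 C/5% CO2, dye-loaded 1 h at 37 C, then given compound in agonist mode; intracellular calcium fluorescence read kinetically at 1 s intervals. Fifteen concentrations, three independent runs.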

[13] = cAMP Responsive Elements (CRE) small molecule agonists, cell-based qHTS assay (AID 1963590)
Procedure, shortened: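 CRE-bla HEK 293T cells in DMEM with 10% dialyzed FBS, NEAA, pyruvate and 25 mM HEPES were plated 18 h at 37 C/5% CO2, then exposed to compounds in DMSO for 3 h before LiveBLAzer B/G FRET substrate addition.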

[14] = molecular target: Beta-2 adrenergic receptor (Homo sapiens) (UniProt P07550); test: Adrenergic beta2 receptor (ADRB2) small molecule antagonists, cell-based qHTS assay (AID 1963592); note: series mostly up to about 92 µM; nearly all actives have a fitted effect of over 50% in size
Chain of Beta-2 adrenergic receptor (Homo sapiens) (P07550 whole entry, looked up): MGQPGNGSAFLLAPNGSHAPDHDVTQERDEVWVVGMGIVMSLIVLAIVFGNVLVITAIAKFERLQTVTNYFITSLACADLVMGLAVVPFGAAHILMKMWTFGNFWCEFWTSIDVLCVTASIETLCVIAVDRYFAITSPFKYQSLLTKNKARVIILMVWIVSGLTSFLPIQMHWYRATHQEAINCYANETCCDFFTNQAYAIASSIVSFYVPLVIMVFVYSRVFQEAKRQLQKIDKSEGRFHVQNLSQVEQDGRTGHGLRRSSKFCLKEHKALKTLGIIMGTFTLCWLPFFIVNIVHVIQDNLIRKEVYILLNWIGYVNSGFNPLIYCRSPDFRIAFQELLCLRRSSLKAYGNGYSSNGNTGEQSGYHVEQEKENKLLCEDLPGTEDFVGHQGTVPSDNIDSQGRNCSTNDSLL
Procedure, shortened: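 Cells (CHO, stable ADRB2 overexpression) incubated 18-20hr at 37C; compounds added from DMSO; agonist mix (1nM isoproterenol, 100uM IBMX, 25uM Ro-20-1724) added; 0.5hr RT; d2-cAMP and anti-cAMP-cryptate added; 1hr RT; 665/615 nm read.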

[15] = molecular target: D(2) dopamine receptor (Homo sapiens) (UniProt P14416); test: Dopamine D2 receptor (DRD2) small molecule agonists, cell-based qHTS assay (AID 1963594); note: nearly all actives have a fitted effect of over 35% in size
Chain of D(2) dopamine receptor (Homo sapiens) (P14416 whole entry, looked up): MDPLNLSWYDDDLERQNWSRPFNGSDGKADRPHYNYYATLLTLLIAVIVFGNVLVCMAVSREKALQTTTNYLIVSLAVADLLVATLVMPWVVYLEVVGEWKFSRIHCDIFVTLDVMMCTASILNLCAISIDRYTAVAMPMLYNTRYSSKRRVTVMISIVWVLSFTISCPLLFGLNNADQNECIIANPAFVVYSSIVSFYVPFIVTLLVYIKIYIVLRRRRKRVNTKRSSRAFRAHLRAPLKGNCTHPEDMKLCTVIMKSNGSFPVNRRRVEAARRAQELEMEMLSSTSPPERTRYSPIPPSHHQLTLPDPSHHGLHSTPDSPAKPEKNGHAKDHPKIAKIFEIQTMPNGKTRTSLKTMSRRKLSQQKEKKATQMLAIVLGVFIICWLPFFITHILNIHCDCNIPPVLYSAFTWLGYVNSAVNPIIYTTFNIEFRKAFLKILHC
Procedure, shortened: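 HEK293 cells stably expressing DRD2 were cultured 24 h at 37 C, then given Ro20-1724 (0.1 mM final) and compounds for 10 min at room temperature. NKH477 (200nM) was then added for 30 min. cAMP was read by HTRF.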

[16] = molecular target: D(2) dopamine receptor (Homo sapiens) (UniProt P14416); test: Dopamine D2 receptor (DRD2) small molecule antagonists, cell-based qHTS assay (AID 1963595; active = well fitted inhibition curve with a large enough effect in the signal ratio in the repeat runs, with a control signal flat; the % refers to the signal ratio)
Procedure, shortened: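 In this cell-based antagonist screen, compounds act for 10 min at room temperature before a 30 min challenge with 12 nM quinpirole and 200 nM NKH477. cAMP is quantified by HTRF competition in DRD2-HEK293 cells containing 0.1 mM Ro20-1724.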

[17] = p53 small molecule agonists, cell-based qHTS assay with rat liver microsomes (AID 1963578)
Procedure, shortened: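 Metabolic activation is supplied by rat liver microsomes with NADPH (each 0.5 mg/mL final). p53RE-bla cells incubate with compound 16 h at 37 C; reporter activity is measured by LiveBLAzer fluorescence.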

[18] = p53 small molecule agonists, cell-based qHTS assay (AID 1963582; active = well fitted activation curve with a large enough effect in the signal ratio in the repeat runs, not every such curve was filed as active; the % refers to the signal ratio)
Procedure, shortened: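 p53RE-bla beta-lactamase reporter cells rested 5 h at 37 C/5% CO2, then received compounds in DMSO by pin transfer and were incubated 16 h at 37 C. LiveBLAzer B/G FRET substrate was loaded for 2 h at room temperature before fluorescence reading.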

[19] = cAMP Responsive Elements (CRE) small molecule antagonists, cell-based qHTS assay (AID 1963591; active = well fitted inhibition curve with a large enough effect in the signal ratio in the repeat runs, not every such curve was filed as active; the % refers to the signal ratio)
Procedure, shortened: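 CRE-bla HEK293T cells were plated 18 h at 37 °C/5% CO2, pinned with compound in DMSO, then stimulated with NKH477 at 0.25 uM final for 3 h. LiveBLAzer B/G FRET substrate was added and plates incubated 2 h at room temperature.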

[20] = molecular target: Beta-2 adrenergic receptor (Homo sapiens) (UniProt P07550); test: Adrenergic beta2 receptor (ADRB2) small molecule agonists, cell-based qHTS assay (AID 1963593);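 note: CHO cells stably overexpressing human ADRB2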
Procedure, shortened: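 CHO cells stably over-expressing ADRB2 were plated overnight at 37C, then dosed with compounds plus a stimulation mix containing 100uM IBMX and 25uM Ro-20-1724 for 0.5hr at room temperature. cAMP was measured by HTRF competition, 1hr.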
% is set by controls: 0 for no effect and ±100 for the full control effect.

COC(=O)/C=C/C(C)=C\C=C\C(C)=C\C=C\C=C(C)\C=C\C=C(C)\C=C\C(=O)O
inactive: Potency [1] | Potency [2] | Potency [3] | Potency [4] | Potency [5] | Potency [6] | Potency [7] | Potency [8] | Potency [9] | Potency [10] | Potency [11] | Potency [12] | Potency [13] | Potency [14] | Potency [15] | Potency [16]

CC/C=C\CCCCCO
inactive: Potency [1] | Potency [2] | Potency [3] | Potency [4] | Potency [17] | Potency [6] | Potency [7] | Potency [8] | Potency [18] | Potency [9] | Potency [10] | Potency [11] | Potency [13] | Potency [19] | Potency [14] | Potency [15] | Potency [16]

CCOC(=O)/C=C(C)/C=C/C=C(C)/C=C/c1c(C)cc(OC)c(C)c1C
inactive: Potency [1] | Potency [2] | Potency [3] | Potency [4] | Potency [5] | Potency [6] | Potency [7] | Potency [8] | Potency [9] | Potency [10] | Potency [11] | Potency [12] | Potency [19] | Potency [14] | Potency [20] | Potency [15] | Potency [16]

C=C/C=C/C=C/CCCCC
inactive: activity change, negative = cytotoxicity [1] 4.28% [at 19 µM] | activity change [2] 0.656% [at 11.8 µM, hits give high values] | activation [3] 1.28% [at 15.8 µM] | activation [4] 0.367% [at 11.8 µM] | activation [17] 0.431% [at 13.6 µM] | activity change, negative = cytotoxicity [6] 1.88% [at 13.5 µM] | activity change, negative = cytotoxicity [7] -6.94% [at 13.5 µM] | activity change, negative = cytotoxicity [8] -4.28% [at 13.5 µM] | activation [18] -3.72% [at 13.5 µM] | activation [10] -2.6% [at 15.9 µM] | activity, negative = inhibition [11] 25.8% [at 12.6 µM] | activation [12] 0.27% [at 15.8 µM] | activation [13] 0.016% [at 19 µM] | activity change, negative = inhibition [14] 4.38% [at 19 µM]

C=C(C)[C@@H]1CC=C(C)CC1
inactive: Potency [1] | Potency [2] | Potency [3] | Potency [4] | Potency [5] | Potency [6] | Potency [8] | Potency [18] | Potency [9] | Potency [10] | Potency [11] | Potency [13] | Potency [19] | Potency [14] | Potency [15] | Potency [16]

O=C1c2ccccc2C(=O)c2c(O)ccc(O)c21
inactive: Potency [1] | Potency [2] | Potency [3] | Potency [4] | Potency [17] | Potency [6] | Potency [7] | Potency [8] | Potency [18] | Potency [9] | Potency [10] | Potency [11] | Potency [12] | Potency [14] | Potency [20] | Potency [15] | Potency [16]

C=CC(=O)OCCC#N
inactive: Potency [1] | Potency [2] | Potency [3] | Potency [4] | Potency [17] | Potency [6] | Potency [7] | Potency [8] | Potency [9] | Potency [10] | Potency [12] | Potency [13] | Potency [19] | Potency [14] | Potency [20] | Potency [15] | Potency [16]
